Data: PubChem BioAssay (NCI)
About 83,000 compounds went through this panel and 20% of them were active in at least one assay; those are over-represented in the sample as a whole.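 96-well plates, one dose, 48 hours. Percent growth reported; active if below 10.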 Unmarked numbers belong to inactive results. Calls of active or inactive are those of the source.

Test system: DU-145 prostate
Experiment: NCI-60 one-dose screen, 48 h (100 = growth as untreated, 0 = no growth, -100 = all killed)
Settings: 10 µM unless noted

| SMILES | growth |
| --- | --- |
| O=c1nc(-c2ccccc2)c2cc(-c3ccc(N4CCCC4)nc3)ccc2[nH]1 | 85% |
| O=[N+]([O-])c1cccc(CN(Cc2cccc([N+](=O)[O-])c2O)c2ccccc2)c1O | 94.3% |
| Oc1ccccc1-c1nc2c3ccccc3c3ccccc3c2o1 | 104% |
| CN(C)CCCn1c2c(c3cc(-c4ccco4)ccc3c1=O)C(=O)c1ccccc1-2 | 66.8% |
| COc1ccc(C2CC(c3ccc(OC)cc3O)=NN2c2ccc(S(N)(=O)=O)cc2)cc1 (configuration not stated) | 61.9% |
| Cc1c(Cl)cccc1NC(=O)c1sc2nc3c(cc2c1N)CCCCCC3 | 9.29% (active) |
| [2H]c1cc2c(c([2H])c1F)/C(=C/c1[nH]c(C)c(C(=O)NCCN(CC)CC)c1C)C(=O)N2 | 34.6% |
| CC(=O)Oc1c2c(nc3c1c1ccccc1n3Cc1ccccc1)-c1ccccc1C2 | 99.1% |
| C=C(C)[C@@H]1CC[C@]2(C(=O)n3ccnc3)CC[C@]3(C)[C@H](CC[C@@H]4[C@@]5(C)CCCNC(C)(C)[C@@H]5CC[C@]43C)[C@@H]12 | 37% |
| CC(C)C[C@H](C(=O)O)N(C)C(=O)[C@@H]1CCCN1C(=O)[C@H](C)OC(=O)[C@H](CCC(N)=O)NC(=O)[C@@H]1CCC(=O)N1 | 106% |
| COC(=O)CCc1cc(O)c2c(c1)[C@@H](C(=O)OC)[C@H](c1ccc(O)c(O)c1)O2 | 95% |
| CCCCN(CCCC)CC(CN(CC)CC)OC(=O)Nc1ccccc1 (configuration not stated) | 99.9% |
| COC(=O)CCc1n(Cc2ccc3ccccc3c2)c2ccccc2[n+]1Cc1ccc2ccccc2c1 | 28% |
| COc1ccc(Nc2nc(SCC(C)C)nc(-c3ccc(F)cc3)c2C#N)cc1 | 79.4% |
| CCCS(=O)(=O)Nc1ccc(F)c(C(=O)c2c[nH]c3ncc(-c4ccc(OCCCC5CCCCN5)nc4)cc23)c1F (configuration not stated) | 87.5% |
| CC(=O)c1ccc(NC(=O)CSc2nnc(-c3cc(-c4ccc(C)cc4)nc4ccccc34)o2)cc1 | 63.5% |

| SMILES | growth |
| --- | --- |
| Oc1ccc(CNNc2ccnc3c(O)cccc23)c2cccnc12 | 43.4% |
| COc1ccc(-c2cs/c(=N\N=C\c3ccc(O)cc3O)n2/N=C/c2ccc(O)cc2O)cc1 | 4.25% (active) |
| c1ccc(-c2n(Cc3ccc4ccccc4n3)cc[n+]2Cc2ccc3ccccc3n2)cc1 | 65.8% |
| O=C1C(Cl)=C(NCCCN(CCCNC2=C(Cl)C(=O)c3ccccc3C2=O)C2=C(Cl)C(=O)c3ccccc3C2=O)C(=O)c2ccccc21 | -88% (active) |
| CCc1ccc(OCc2ccccc2C(=O)Nc2ccc3nc(C)cc(N)c3c2)cc1 | -96.3% (active) |
| CC1CCN(CCCCCOc2ccc3oc4cc(Cl)ccc4c(=O)c3c2)CC1 | 83.7% |
| Nc1ccccc1NS(=O)(=O)c1ccc(Cl)cc1 | 94.2% |
| COc1cc(C2=NNC(c3ccc(N(C)C)cc3)C2)cc(OC)c1OC (configuration not stated) | 3.51% (active) |
| COc1cc(NC(=O)Nc2cnc(Nc3ccc(N4CCOCC4)cc3)nc2Oc2ccc(C(F)(F)F)cc2)cc(OC)c1 | 118% |
| C=C(C)[C@@H]1CC[C@]2(C(=O)O)CC[C@]3(C)[C@H](CC[C@@H]4[C@@]5(C)C[C@@H](CC#Cc6ccc(Cl)cc6)C(=O)C(C)(C)[C@@H]5CC[C@]43C)[C@@H]12 | 39.4% |
| Cc1cc(Nc2nc(SCc3ccc(C(=O)Nc4ccc(F)cc4N)cc3)nn3cccc23)n[nH]1 | 20.1% |
| O=C(/C(=C/c1ccc([N+](=O)[O-])cc1)SCc1ccc(F)cc1)c1ccc(Cl)cc1 | 87.5% |
| C#C[C@@]1(O)[C@@H](CO)O[C@@H](n2cc(Br)c3c(N)ncnc32)[C@@H]1O | 5% (active) |
| CC(=O)[C@@H]1CC[C@]2(C(=O)O)CC[C@]3(C)[C@H](CC[C@@H]4[C@@]5(C)Cc6c([nH]c7ccccc67)C(C)(C)[C@@H]5CC[C@]43C)[C@@H]12 | 59.4% |
| CC[C@]12C=CCN3CC[C@@]4(c5cc(NC(=O)CCC(=O)O[C@H]6CC[C@H]7[C@@H]8CC[C@H]9CC(=O)CC[C@]9(C)[C@H]8CC[C@]67C)c(OC)cc5N(C)[C@H]4[C@@](O)(C(=O)OC)[C@@H]1OC(C)=O)[C@@H]32 | 86.8% |
| CCCCCOC(=O)c1ccccc1O | 107% |
